Source: PubChem BioAssay (NCI)
Compounds without any hit were thinned out: in the full panel of roughly 83,000, 20% have a hit.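 Testing used 96-well plates and a 48-hour single-concentration exposure. Example: -40 means 40% of the starting cells died.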 Active and inactive are the calls of the source. The calls were made as follows: active = growth percent below 10; inactive = the rest.

Each molecule was assayed on HL-60(TB) leukemia (assay: NCI-60 one-dose screen, 48 h (100 = growth as untreated, 0 = no growth, -100 = all killed)). Details: 10 µM unless noted.

Row | SMILES | growth
1 | COC(=O)c1cc(C(=O)C(F)(F)F)n2c3ccccc3c3ccccc3c12 | 99.5% (inactive)
2 | CCCCNc1ccc2c3c(cccc13)C(=O)N(NCC(O)COc1ccc3c(C)cc(=O)oc3c1)C2=O (stereo unspecified) | 100% (inactive)
3 | COc1ccc(C2CC(c3ccc(S(=O)(=O)NCCNc4nc(Nc5ccc(F)cc5)nc(N(C)C)n4)cc3)=Nc3c(N)nc(N)nc3N2)cc1 (stereo unspecified) | 52.5% (inactive)
4 | COc1ccc(-c2ccnc(SCc3cc4cc(OC)ccc4[nH]c3=O)n2)cc1 | -8.43% (active)
5 | COc1cc(/C=C2\C(=N)N=C(SCc3nc4ccccc4[nH]3)NC2=O)ccc1O | 83.7% (inactive)
6 | O=C(Nc1nc2ccccc2s1)c1ccc(Br)cc1 | 99.1% (inactive)
7 | COc1ccc2[nH]cc(/C=N/Nc3ccc(Br)cn3)c2c1 | 5.34% (active)
8 | C=C1CCC2C3(C)COC(c4cc(F)cc(F)c4)OC3CCC2(C)C1C/C=C1/C(=O)OCC1O (stereo unspecified) | -9.61% (active)
9 | CCN1CCN(Cc2ccc(C(=O)Nc3cccc(Nc4ccc5c(OC)cccc5n4)c3)cc2C(F)(F)F)CC1 | -57.1% (active)
10 | Cn1cc(NC(=O)c2cc(NC(=O)c3ccc(C#Cc4ccccc4)cc3)cn2C)cc1C(=O)NCCCN1CCOCC1 | -67% (active)
11 | O=C1/C(=C/c2cccc3c2OCO3)Cc2c(F)cc(Br)cc21 | 97.8% (inactive)
12 | C#C[C@]1(O)CC[C@H]2[C@@H]3CC=C4c5sc(-c6ccc([N+](=O)[O-])cc6)nc5CC[C@]4(C)[C@H]3CC[C@@]21C | 23.7% (inactive)
13 | O=C1c2cccc3c(N4CCN(Cc5ccccc5)CC4)ccc(c23)C(=O)N1c1cccc(-c2nn(-c3ccccc3)cc2-c2nc3ccccc3s2)c1 | 105% (inactive)
14 | Nc1nc(-c2ccccc2)cs1 | 18.9% (inactive)
15 | COc1ccc(N=Nc2c(N)nn3c(-c4cc5cc(Br)ccc5oc4=O)ccnc23)cc1 | 102% (inactive)
16 | CCCCCCCCOc1cccc(S(=O)(=O)Nc2ccc(C)cc2C(=O)O)c1 | 101% (inactive)
17 | Nc1nc(Nc2ccccc2)nn1Cc1c(Cl)cccc1Cl | 30% (inactive)
18 | CCCCSc1nc(Nc2ccc(S(N)(=O)=O)cc2)c(C#N)c(-c2ccc(Cl)cc2)n1 | 62.9% (inactive)

Row | SMILES | growth
19 | COc1csc(/C=N/NC(=O)c2[nH]c3ccc(Br)cc3c2-c2ccccc2)c1 | -42.8% (active)
20 | Cc1cc(C(F)(F)F)ccc1C(=O)Nc1sc2c(c1C#N)CCC(=O)C2 | -14.5% (active)
21 | ClC(Cn1ncc2c(Nc3cccc(Br)c3)nc(SCCN3CCOCC3)nc21)c1ccc(Br)cc1 (stereo unspecified) | -31.9% (active)
22 | Cc1ccc(-c2nc(Nc3ccccc3S(N)(=O)=O)c3ccccc3n2)cc1 | 81.1% (inactive)
23 | C=C1CCC2C3(C)COC(c4ccc(F)cc4)OC3CCC2(C)C1C/C=C1/C(=O)OCC1O (stereo unspecified) | 0.0909% (active)
24 | Cn1cc(-c2cc3nc(-c4cn(C)c5ncccc45)cc(N)n3n2)c2cc(F)ccc21 | 7.11% (active)
25 | Cc1cccc(NC(=O)CSc2nc3ccc(F)cc3c(=O)n2-c2ccc(Cl)cc2)c1C | 96.4% (inactive)
26 | O=S(=O)(Nc1cccc(-n2cnc3cc(-c4ccc(O)cc4)ccc32)c1)C1CC1 | -19.9% (active)
27 | NS(=O)(=O)c1ccc(-n2cc(-c3cccc(NC(=O)c4cc(C(F)(F)F)cc(C(F)(F)F)c4)c3)nn2)cc1 | 63.4% (inactive)
28 | CC(=O)Oc1ccc(/C=C/C(=O)N[C@@H](Cc2ccccc2)C(O)C(=O)NCc2ccccc2)cc1OC(C)=O (stereo partly specified) | 79.4% (inactive)
29 | Cc1ccc(C(=O)C[n+]2cccc3c4ccccc4ccc32)cc1 | 1.77% (active)
30 | COc1cccc(O)c1/C=C1\SCc2cc3c(OC)cccc3[o+]c21 | 100% (inactive)
31 | CN1C(=O)/C(=C/c2ccc(C(=O)Nc3ncc(Cc4ccc(Cl)cc4Cl)s3)cc2)SC1=S | 19.2% (inactive)
32 | O=C(Nc1cccc(C(F)(F)F)c1)c1cncc(C#Cc2cnc3cccnn23)c1 | 29.9% (inactive)
33 | Cc1ccc(C2CC(c3ccc(NC(=S)Nc4ccccc4)cc3)=NN2c2ccc(S(N)(=O)=O)cc2)cc1 (stereo unspecified) | 8.89% (active)
34 | CCCSc1nnc(-c2c(C)nc3sccn23)o1 | 98.3% (inactive)
35 | N/C(=N\c1nc2ccccc2s1)NC(=O)Nc1ccccc1Br | -28.5% (active)
36 | Cc1nc(Nc2ncc(C(=O)Nc3c(C)cccc3Cl)s2)cc(N2CCN(CCCNC(=O)COc3ccc(C4CCC(=O)NC4=O)cc3)CC2)n1 (stereo unspecified) | 76.3% (inactive)
